CYP2C19 inh: blockers of cytochrome P450 2C19 activity – biochemical, luminescence, ADME assay, primary screen; AID 778, 2007; P33261; CYP2C19 Supersomes, luciferin-H EGE luminescence, 30 min; inhibition, % at 5 µM; hit rate 21% among 96,000;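 active = CYP2C19 inhibition above a set limit at 5 µM in the primary screen, cut at about 50% in these data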;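 also: plate controls were negative control wells for no effect and 2.5 mM tranylcypromine positive control for full effect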
CYP2C9 inhib: blockers of cytochrome P450 2C9 activity – biochemical, luminescence, ADME assay, primary screen; hit rate 20% among 96,000; P11712; CYP2C9 Supersomes, luciferin-H conversion; inhibition, % at 5 µM; AID 777, 2007;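 active = blocking of liver enzyme CYP2C9 beyond about 50% at 5 µM, limit read from the data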
CYP2C19 act: human CYP2C19 activators, primary screen, biochemical, luminescence. recombinant CYP2C19, luciferin-H EGE luminescence; stronger effect = higher value; 0 = fully inhibited enzyme, 1 = untreated enzyme. activation factor at 5 µM. 96,000 tested, under 10 active. AID 1025, 2008;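 active = activation factor of at least 2 at 5 µM in the primary screen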;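 also: 0 = wells with 2.5 mM tranylcypromine and 1 = vehicle-only wells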
CYP2C9 act: human CYP2C9 activators, primary screen, biochemical, luminescence | Cytochrome P450 2C9 (Homo sapiens), P11712 | recombinant CYP2C9, luciferin-H conversion; stronger effect = higher value; factor 1 = untreated enzyme, 0 = blocked | activation factor at 5 µM | hit rate 1.4% among 96,000;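 active = activation factor of 2 or more for CYP2C9 at a 5 µM dose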;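 also: 0 = sulfaphenazole-blocked wells and 1 = vehicle-only wells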
PLK1 kinase inh: human PLK1 kinase inhibitors, primary screen, biochemical, TR-FRET; Serine/threonine-protein kinase PLK1 (Homo sapiens), P53350; recombinant PLK1 kinase, TR-FRET peptide phosphorylation; inhibition, % at 10 µM; hit rate 0.53% among 97,000;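 active = inhibition of 50% or more in the single-concentration screen; inactive = inhibition below 50%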;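 also: 0% = DMSO max control and 100% = H-89 dihydrochloride min control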
Target sequence (P53350 whole entry, looked up): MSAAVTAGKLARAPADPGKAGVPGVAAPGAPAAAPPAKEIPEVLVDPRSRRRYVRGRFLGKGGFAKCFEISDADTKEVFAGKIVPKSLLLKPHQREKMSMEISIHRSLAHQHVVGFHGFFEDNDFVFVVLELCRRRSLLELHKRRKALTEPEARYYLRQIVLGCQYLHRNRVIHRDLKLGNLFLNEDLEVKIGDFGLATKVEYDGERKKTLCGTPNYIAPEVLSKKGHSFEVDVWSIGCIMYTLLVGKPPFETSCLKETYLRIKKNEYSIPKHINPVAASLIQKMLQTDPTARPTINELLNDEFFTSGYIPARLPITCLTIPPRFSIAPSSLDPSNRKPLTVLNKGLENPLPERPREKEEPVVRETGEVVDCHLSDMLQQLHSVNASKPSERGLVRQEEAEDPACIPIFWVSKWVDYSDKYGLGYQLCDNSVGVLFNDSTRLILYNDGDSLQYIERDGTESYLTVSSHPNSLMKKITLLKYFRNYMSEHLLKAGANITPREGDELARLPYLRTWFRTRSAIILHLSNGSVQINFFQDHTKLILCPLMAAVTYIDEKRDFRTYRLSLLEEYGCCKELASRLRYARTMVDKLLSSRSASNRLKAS
Plk1 PBD FP: Plk1 polo box domain binding inhibitors, primary screen, biochemical, fluorescence polarization; Plk1 PBD phosphopeptide binding; inhibition, %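 (tested at about 20 µM)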; hit rate 0.13% among 97,000; AID 693, 2007; in the data active = inhibition above about 34%, passing the limit was not always enough
The depositor's hits bear a star; . = no result shown; ! = not active in a repeat. Shown are actives, neighbours in structure and some others; about 28% of the full set was active somewhere.

SMILES | CYP2C19 inh | CYP2C9 inhib | CYP2C19 act | CYP2C9 act | PLK1 kinase inh | Plk1 PBD FP
CC(C1CC1)N(C(=O)NC1CCS(=O)(=O)C1)c1ccccc1 (configuration not stated) | -3 | -14 | 1 | 1.1 | -10 | 16
O=C(NNC(=O)[C@@H]1CCCC[C@@H]1C(=O)O)c1cccs1 | . | . | . | . | -4 | -3
COc1ccc(Cl)cc1C(=O)Nc1ccc2c(c1)OCO2 | 59* | -232 | 0.4 | 3.3* | -22 | 12
COc1ccc(NC(=O)CCCn2c(=S)[nH]c3ccccc3c2=O)cc1 | 11 | 59* | 0.9 | 0.4 | -20 | -13
CCCn1c(=O)c2c(C(F)(F)F)cc(-c3ccco3)nc2n(CCC)c1=O | -8 | -17 | 1.1 | 1.2 | -17 | 0
COc1ccc(CCNC(=O)CSc2nc3c(c(=O)n(C)c(=O)n3C)n2C)cc1OC | . | . | . | . | -10 | 2
COc1ccc(CC(=O)N2CCN(c3ccccn3)CC2)cc1OC | 52* | 7 | 0.5 | 0.9 | -12 | 0
Nc1c(S(=O)(=O)c2cccs2)c2nc3ccccc3nc2n1CCc1ccccc1 | 58* | 58* | 0.4 | 0.4 | -14 | 14
COc1ccc(C2=C(CN(C)C)C(c3ccccc3)c3ccccc3O2)cc1 (configuration not stated) | 68*! | 77*! | 0.3 | 0.2 | -8 | -12
Cc1nc(SCC(=O)Nc2ccc(C)c(F)c2)c2oc3ccccc3c2n1 | 79* | 93* | 0.2 | 0.1 | -3 | -14
COc1ccnc(Oc2ccc(F)cc2)c1C(=O)N/C=N/OCc1c(Cl)cccc1Cl | 52* | 75* | 0.5 | 0.3 | -14 | -10
COc1ccc(S(=O)(=O)N2CCC(C(=O)N3CCCC3)CC2)cc1 | 48 | -67 | 0.5 | 1.7 | -8 | -6
Cn1cc(Br)c(C(=O)N2CCN(c3cccc(Cl)c3)CC2)n1 | . | . | . | . | -9 | -6
O=C(Cn1cnc2c(cnn2-c2ccc(Cl)cc2)c1=O)NCCc1ccccc1 | 41 | 20 | 0.6 | 0.8 | -3 | -18
Cc1ccc(NC(=O)c2ccc3c(c2)N(CC(=O)N2CCCCC2)C(=O)C(C)(C)O3)cc1 | 58* | 99* | 0.4 | 0 | -1 | 11
CC(NC(=O)C1CCC1)c1ccc2c(c1)OCO2 (configuration not stated) | 51* | 30 | 0.5 | 0.7 | . | .
COc1cccc(-n2c(SCC(=O)N3CCOCC3)nnc2-c2c[nH]c3ccccc23)c1 | 4 | 19 | 1 | 0.8 | 63* | 7
Cc1cc(C)c(S(=O)(=O)N2CCCCC2)cc1N(C)S(=O)(=O)c1ccc(Cl)cc1 | 38 | 71* | 0.6 | 0.3 | -25 | -12
CCc1nc(SCC(=O)Nc2ccnc3ccccc23)n[nH]1 | 2 | 19 | 1 | 0.8 | -11 | 1
O=C(NCc1ccccc1F)c1cccs1 | 59* | 0 | 0.4 | 1 | -6 | 13
CC1(C)CC(=O)C2=C(C1)N=C1SCCC(=O)N1C2c1ccccc1 (configuration not stated) | 32 | 13 | 0.7 | 0.9 | -10 | 5
c1ccc2c(c1)c1ccccc1n1c(-c3ccc4c(c3)OCO4)nnc21 | 2 | 6 | 1 | 0.9 | -10 | 19
CCN(CCCNC(=O)CN1C(=O)COc2ccccc21)c1cccc(C)c1 | 82* | 67* | 0.2 | 0.3 | -4 | -17
Cc1nn(C)c(C(=O)NNC(=S)Nc2ccc(F)cc2)c1[N+](=O)[O-] | 8 | 52* | 0.9 | 0.5 | -12 | -30
Clc1nc(-c2n[nH]nc2Cl)n[nH]1 | 7 | 9 | 0.9 | 0.9 | . | .
SMILES | CYP2C19 inh | CYP2C9 inhib | CYP2C19 act | CYP2C9 act | PLK1 kinase inh | Plk1 PBD FP
CCOC(=O)C1=C(C)NC(=O)NC1c1ccc(OCC(=O)Nc2ccccc2)c(OC)c1 (configuration not stated) | 70* | 91* | 0.3 | 0.1 | 2 | -37
COc1cc(/C=N/NC(=O)CSc2cc(C)c(Br)cc2C)ccc1O | 5 | 76* | 1 | 0.2 | -7 | 7
Cc1nnc(SCC(=O)Nc2ccccc2)[nH]c1=O | 32 | 24 | 0.7 | 0.8 | -1 | 9
COc1ccc(NC2=C(C(C)=O)C(c3ccc4c(c3)OCO4)C(C(C)=O)C(C)(O)C2)cc1 (configuration not stated) | 72* | 78* | 0.3 | 0.2 | -22 | 10
CCOc1ccc(OCCN2C(=O)NC(Cc3c[nH]c4ccccc34)C2=O)cc1 (configuration not stated) | 68* | 80* | 0.3 | 0.2 | -2 | -5
Cc1nc(NC(=O)CSc2nc3cccnc3n2Cc2ccccc2)sc1C | 63* | 59* | 0.4 | 0.4 | -7 | 10
Cc1ccc(NC(NC(=O)c2ccccn2)C(Cl)(Cl)Cl)cc1 (configuration not stated) | 42 | 35 | 0.6 | 0.6 | -1 | 14
Cc1ccc(C(C(=O)NCC2CCCO2)N(Cc2ccccc2F)C(=O)Cn2nnc(-c3cccs3)n2)cc1 (configuration not stated) | 33 | 52* | 0.7 | 0.5 | -10 | -22
O=C(CN1CCCCC1)N1CCN(C(=O)CN2CCCCC2)CC1 | -18 | -28 | 1.2 | 1.3 | -16 | -9
Cc1ccc(NC(=O)/C(=C\c2ccc3c(c2)OCO3)NC(=O)c2ccco2)cc1 | 10 | 84* | 0.9 | 0.2 | -3 | -5
COc1cc(C2C(C#N)=C(N)N(Nc3ccccc3)C3=C2C(=O)CC(C)(C)C3)ccc1OCc1cccc(F)c1 (configuration not stated) | 68* | 96* | 0.3 | 0 | -9 | 19
O=C(Cn1cnc([N+](=O)[O-])c1)Nc1cc(Oc2ccc(Cl)cc2Cl)cc([N+](=O)[O-])c1 | . | . | . | . | -2 | 5
Cc1cccc(C(=O)N2CCN(c3ccc([N+](=O)[O-])c(N4CCOCC4)c3)CC2)c1 | 3 | 54* | 1 | 0.5 | -12 | 3
COC(=O)C1CCN(C(=O)CCCOc2ccccc2)CC1 | 87* | 13 | 0.1 | 0.9 | -5 | 1
Cc1cc(NC(=O)CSc2c(C)[nH]c3ccccc23)no1 | 66* | -23 | 0.3 | 1.2 | . | .
COc1ccc(Oc2nc(C(F)(F)F)nc3ccccc23)cc1 | 14 | 10 | 0.9 | 0.9 | -15 | -11
Cc1ccc(-n2c(-c3nn(C)c(C)c3Cl)n[nH]c2=S)cc1 | 10 | 7 | 0.9 | 0.9 | -9 | -24
O=C(c1ccccc1)c1coc2ccc(O)c(Cl)c12 | 90* | 64* | 0.1 | 0.4 | 23 | -12
CCc1c(C)nc2ncnn2c1N1CCC(C(=O)Nc2cccc(C(C)=O)c2)CC1 | 54* | 76* | 0.5 | 0.2 | -6 | -25
Cc1cc(C)n2ncc(C(=O)NCc3cccnc3)c2n1 | 9 | 3 | 0.9 | 1 | -8 | -4
COc1ccc(/C=C2/SC(=O)N(NS(=O)(=O)c3ccccc3)C2=S)cc1OC | -6 | 70* | 1.1 | 0.3 | -39 | -9

Screening data (PubChem)
